A selection: hits, their analogues and other compounds. The true share with any hit is near 15%.
DT40 TDP1 no CPT: qHTS for Inhibitors of human tyrosyl-DNA phosphodiesterase 1 (TDP1): qHTS in cells in absence of CPT | DT40 Tdp1-/- hTDP1 cells, no CPT, ATP luminescence, 48 h | 420,000 compounds, 15% hits | Potency, µM (highest dose often 46.2 µM), without a hit: at the top dose activity change, negative = growth inhibition, actives largely listed as inhibitors; note: nearly all actives have a fitted effect of over 55% in size
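Chicken DT40 Tdp1-/- cells complemented with human TDP1, screened without camptothecin (DMSO vehicle only), 400 cells/well. Compounds pin-transferred, cells incubated at 37 °C for at least 48 hr. Growth read as ATP-dependent luminescence (CellTiter-Glo, 30 min at RT).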
DT40 TDP1 CPT: qHTS for Inhibitors of human tyrosyl-DNA phosphodiesterase 1 (TDP1): qHTS in cells in presence of CPT; chicken DT40 Tdp1-/-;hTDP1 cells + 20 nM CPT, ATP luminescence, 48 h; Potency, µM (top dose mostly 46.2 µM), for inactives: at the top dose activity change, negative = growth inhibition, hits mostly inhibitors; 420,000 compounds, 12% hits; note: nearly all actives have a fitted effect of over 55% in size
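Chicken DT40 Tdp1-/- cells stably complemented with human TDP1 were seeded at 400 cells/well in medium containing 20 nM camptothecin, exposed to pin-transferred compounds, and grown at 37 °C for at least 48 hr. Viability was read as ATP luminescence.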
RORgamma inh: qHTS for inhibitors of ROR gamma transcriptional activity; Nuclear receptor ROR-gamma (Mus musculus), P51450; Potency, µM (highest dose often 53.6 µM), inactives show top-dose activity change, negative = inhibition, usual class: inhibitors; Drosophila S2 Gal4-RORgamma UAS-luciferase reporter, 20 h; 310,000 compounds, 5.4% hits; AID 2551, 2010; note: nearly all actives have a fitted effect of over 60% in size
Target sequence (P51450 whole entry, looked up, the tested form may be a part): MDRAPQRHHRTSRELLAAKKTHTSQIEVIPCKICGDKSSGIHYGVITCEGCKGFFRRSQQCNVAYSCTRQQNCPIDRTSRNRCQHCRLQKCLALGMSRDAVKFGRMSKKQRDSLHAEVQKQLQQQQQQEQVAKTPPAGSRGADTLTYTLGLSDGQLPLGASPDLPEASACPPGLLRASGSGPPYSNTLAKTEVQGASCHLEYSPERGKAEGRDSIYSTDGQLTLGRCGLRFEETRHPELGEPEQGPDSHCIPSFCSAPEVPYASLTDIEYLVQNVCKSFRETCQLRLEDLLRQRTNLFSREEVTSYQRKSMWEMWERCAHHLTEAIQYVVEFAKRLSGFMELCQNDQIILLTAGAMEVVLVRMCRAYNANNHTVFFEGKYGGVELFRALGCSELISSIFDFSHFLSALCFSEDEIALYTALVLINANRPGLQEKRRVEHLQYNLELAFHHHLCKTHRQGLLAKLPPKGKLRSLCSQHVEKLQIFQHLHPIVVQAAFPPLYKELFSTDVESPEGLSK
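Read-out: Photinus luciferase luminescence; inhibitors lower reporter signal. Insect Schneider cells with Gal4-ROR gamma fusion under metallothionein promoter, UAS reporter; 700 uM final copper sulfate induction, 20 hr, ambient temperature.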
VP16 counter: VP16 counterscreen qHTS for inhibitors of ROR gamma transcriptional activity | Drosophila S2 Gal4-VP16 UAS-luciferase, luminescence, 20 h | Potency, µM (series often up to 53.6 µM), for the others: at the top dose activity, negative = inhibition, hits mostly inhibitors | 310,000 compounds, 3.5% hits | AID 2546, 2010;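 note: Gal4-VP16 expression switched on by copper sulfate through the metallothionein promoter; nearly all actives have a fitted effect of over 50% in size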
ALOX12 inh: Primary qHTS assay for inhibitors of human arachidonate 12S-lipoxygenase (ALOX12): Round 2; 580,000 compounds, 1.1% hits; Potency, µM (titrated, usually from 108 µM), inactives show at the highest dose activity change, negative = inhibition, actives largely listed as inhibitors; Polyunsaturated fatty acid lipoxygenase ALOX12 (Homo sapiens), P18054; AID 1671190, 2021; purified 12hLO, xylenol orange hydroperoxide absorbance
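Purified human 12hLO (150 nM final) in 25 mM Hepes, 0.01% Triton X-100, pH 7.0 was preincubated 15 min at room temperature with compound. Then 40 uM arachidonic acid was added, 30 min. Hydroperoxide was read by Fe-XO absorbance ratio 573/405 nm.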
ELG1 DNA repair: qHTS screen for small molecules that inhibit ELG1-dependent DNA repair in human embryonic kidney (HEK293T) cells expressing luciferase-tagged ELG1; Potency, µM (highest dose often 46.1 µM), for inactives: at the top dose activity change, negative = inhibition, actives largely listed as inhibitors; AID 504467, 2011; HEK293T ELG1-luciferase reporter, luminescence, 16 h; DNA damage induced by 5-fluorouridine; 330,000 compounds, 2.3% hits; note: nearly all actives have a fitted effect of over 55% in size
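Step one: seed 2,000 cells per well. Step two: pin-transfer compound or DMSO alongside 5-fluorouridine. Step three: incubate 16 hr, 37 °C, 5% CO2. Step four: add ONE-Glo, wait 30 min, read luminescence.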
* hit, by the source's call; ? = inconclusive; . = no result given; ! = not confirmed by another sample; [ ] = another dose, or the depositor's remark. Calls come from the whole dose curve; as a rule, active = well fitted curve in the direction sought with a large enough effect; inconclusive = small, poorly fitted or top-dose-only effect, or another doubt; inactive = no such curve, though single readings can be large; an effect the other way counts as inactive or inconclusive. % is set by controls: 0 for no effect and ±100 for the full control effect; potency is the fitted concentration of half-maximal effect.

SMILES	DT40 TDP1 no CPT	DT40 TDP1 CPT	RORgamma inh	VP16 counter	ALOX12 inh	ELG1 DNA repair
CCC1(C)Cc2ccccc2-c2nc(NCCCO)[nH]c(=O)c21 (stereo not drawn)	17%	-27%	-4%	-9%	-1%	?
O=C(N/N=C\c1cccc(Cl)c1)c1n[nH]c2c1CCCC2	-27%	4%	-15%	?	1%	?
O=C(CSc1nc(O)cc(=O)n1-c1ccccc1)NCc1ccccc1	0%	-10%	10%	-4%	?	11%
COc1ccc(Nc2nc(OC)nc(OC)n2)cc1	-5%	1%	32%	-8%	25%	?
CCc1n(CC(O)COCc2ccccc2)c2ccccc2[n+]1C (stereo not drawn)	?	?	-10%	3%	?	1%
C=CCOc1c(Br)cc(/C=N/NC(=O)Cc2ccc(C(F)(F)F)cc2[N+](=O)[O-])cc1OC	13µM*	12µM*	?	18µM*	1%	?
CCN(CC)C(=O)CN1C(=O)/C(=C/c2ccccc2)SC1=S	15µM*	18µM*	33%	?	0%	7%
Cc1ccc(CS(=O)(=O)c2ccc(C(=O)N3CCN(c4ccccn4)CC3)cc2[N+](=O)[O-])cc1	26µM*	9.2µM*	-9%	?	0%	15µM*
COc1ccc2[nH]c3c(=O)n(CCCCCC(=O)NCCC(C)C)c(=S)[nH]c3c2c1	0%	-14%	0%	3%	-1%	-20%
COCc1nc(CCNC(=O)C2CCC2)no1	.	.	.	.	6%	.
CCOC(=O)[C@H]1[C@H]2COc3ccc(Cl)cc3[C@@H]2N2C(=O)CN(Cc3ccccc3)C(=O)[C@@]12C	21µM*	?	.	.	-5%	-13%
COc1ccccc1CNc1cc(-c2ccccc2OC)ncn1	2.9µM*	4.6µM*	-6%	6%	-3%	.
CCN(c1ccccc1)S(=O)(=O)c1ccc(OC)c(NC(=O)Cc2ccc(F)cc2)c1	18µM*	?	.	.	-10%	-18%
COc1cccc(CNc2nn[nH]n2)c1OC	4%	8%	31%	2%[0.365 µM]	0%	-5%
COc1ccc(C)cc1NC(=S)N1CCN(c2ccccn2)CC1	-2%	10%	?	?	1%	22%
Cc1ccc(NC(=O)Nc2nnc(N(C)C3CCCCC3)s2)c(Cl)c1	?	16µM*	.	.	-29%	.
COc1cc(OC)c2c(-c3ccccc3)cc(=O)oc2c1C(CCN1CCN(c2ccccc2)CC1)c1ccc(N(C)C)cc1 (stereo not drawn)	23µM*	15µM*	13%	0%	-7%	-2%
CC(C)(C)c1ccc(C(=O)Nc2ccc(N3CCOCC3)cc2)cc1	18µM*	18µM*	8%	-8%	?	18µM*
Oc1oc(-c2ccccc2)nc1C=Nc1cccc2ccccc12	16µM*	?	5%	5%	-2%	-3%
O=[N+]([O-])c1ccc(SCCc2ccncc2)cc1	21µM*	?	-6%	-4%	?	?
Cc1ccc(Sc2c(CO)c(-c3ccccc3)nn2C)cc1	0.73µM*	1.2µM*	9%	-14%	-11%	?
CC(=O)c1cccc(NC(=O)CCSC2CCc3ccccc3NC2=O)c1 (stereo not drawn)	.	.	.	.	28%	.
Fc1ccc(SCCc2ccncc2)cc1	18µM*!	?	12%	0%	6%	-7%
Cc1cc(N2CCC(C)CC2)nc2ccc(NC(=O)c3ccc(N(C)C)cc3)cc12	.	.	.	.	-3%	.
CCOC(=O)Cc1csc(NC(=O)Cc2c(C)c3c(OC)cc(C)cc3oc2=O)n1	.	.	.	.	16%	.
SMILES	DT40 TDP1 no CPT	DT40 TDP1 CPT	RORgamma inh	VP16 counter	ALOX12 inh	ELG1 DNA repair
COc1cc(C(=O)NCc2cc(C)nc3ccccc23)cc(OC)c1OC	?	-28%	9%	-3%	-1%	-13%
COc1cccc(C(=O)Nc2ccc(C(=O)c3ccncc3)cc2)c1	?	?	?	-1%	-6%	?
O=C(N/N=C/c1ccc(Oc2ccccc2)cc1)c1ccc(CSCc2ccccc2)cc1	.	.	.	.	9%	.
CCCCc1ccc(NC(=O)Cn2nnc3sc4c(c3c2=O)CCC(C)C4)cc1 (stereo not drawn)	?	?	.	.	-27%	.
c1ccc(OCc2nnc3sc(-c4ccccc4)nn23)cc1	.	.	.	.	8.9µM*	.
CC(=O)c1cccc(Nc2nc(-c3ccc(C)cc3)nc3ccccc23)c1	.	.	.	.	18%	.
Cc1ccc(C(=O)Nc2ccc(F)cc2)cc1S(=O)(=O)N1CCOCC1	?	?	.	.	-22%	.
COc1cccc(CC(=O)Nc2ccc3c(c2)c(=O)n(C)n3-c2ccc(C(C)(C)C)cc2)c1	?	26µM*	.	.	-13%	.
COc1ccc(NC(=O)c2sc3nc4c(cc3c2N)CN(Cc2ccccc2)CC4)c(OC)c1	?	?	.	.	-24%	.
CC(=O)c1cccc(NS(=O)(=O)c2ccc(-c3ccc(C)cc3)cc2)c1	.	.	.	.	-12%	.
O=C(NCCc1ccc(Cl)cc1)c1ccc2c(c1)N(Cc1ccc(Cl)cc1)C(=O)CS2	?	?	.	.	-13%	.
CC(=O)Nc1cccc(C(=O)/C=C/c2ccc(/C=C/C(=O)c3cccc(NC(C)=O)c3)cc2)c1	.	.	10µM*	?	13%	?
CCC(=O)N1N=C(c2cccc(NS(C)(=O)=O)c2)CC1c1cccs1 (stereo not drawn)	?	?	5%	4%	?	23µM*
COCCCNC(=O)c1ccc2nc(CCc3ccccc3)oc2c1	?	?	.	.	-3%	.
CN(Cc1ccco1)C(=O)CSc1nc(-c2cccs2)nc2ccccc12	.	.	.	.	-16%	.
CC(=O)NNc1ncnc2c1cnn2-c1ccc(C)c(Cl)c1	-23%	-2%	?	?	2%	?
CCN(CC(=O)Nc1ccc(NC(C)=O)cc1)C(=O)c1cccc(S(=O)(=O)N2CCc3ccccc3C2)c1	-20%	-13%	.	.	-23%	-6%
COc1cccc(-c2nccc3c(=O)cc(N4CCOCC4)oc23)c1	.	.	.	.	45µM*	.
Cn1c(N)c(-c2csc(Nc3ccccc3)n2)c(=O)n(C)c1=O	.	.	.	.	45µM*	.
COc1ccc(C(C(=O)NC2CCCC2)N(C(=O)c2ccoc2C)c2ccccc2)cc1 (stereo not drawn)	?	?	3%[10 µM]	-1%	-10%	-5%
Cc1cccc2cc(C#N)c(NCCNC(=S)NCCCN3CCOCC3)nc12	?	?	4µM*	-2%[0.365 µM]	10%	0%

Screens from PubChem BioAssay.
